Reference: PubChem BioAssay (NCI)
Several values for one entry are separate records, joined by “and”; a condition that tells them apart may be missing. Identical values can stand only once. About 83,000 compounds went through this panel and 20% of them were active in at least one assay; those are over-represented in the sample as a whole.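 Percent growth is the endpoint: 0 to 100 indicates growth inhibition (40 means 60% inhibition), 0 means no net growth, and negative values indicate cell death.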 Activity calls are given as the source filed them. How the source made its calls: active means growth percent below 10; inactive means the rest.

How the values were obtained:
Assay in all cases: NCI-60 one-dose screen, 48 h (100 = growth as untreated, 0 = no growth, -100 = all killed)
SK-MEL-2 melanoma = tested on: SK-MEL-2 melanoma
EKVX NSCLC = tested on: EKVX NSCLC
SN12C renal = tested on: SN12C renal
UO-31 renal = tested on: UO-31 renal
TK-10 renal = tested on: TK-10 renal
ACHN renal = tested on: ACHN renal
CAKI-1 renal = tested on: CAKI-1 renal
A498 renal = tested on: A498 renal
CCRF-CEM leukemia = tested on: CCRF-CEM leukemia
RPMI-8226 leukemia = tested on: RPMI-8226 leukemia
OVCAR-8 ovarian = tested on: OVCAR-8 ovarian
OVCAR-5 ovarian = tested on: OVCAR-5 ovarian
OVCAR-4 ovarian = tested on: OVCAR-4 ovarian
SK-OV-3 ovarian = tested on: SK-OV-3 ovarian
IGROV1 ovarian = tested on: IGROV1 ovarian
OVCAR-3 ovarian = tested on: OVCAR-3 ovarian
HS 578T breast = tested on: HS 578T breast
NCI/ADR-RES ovarian = tested on: NCI/ADR-RES ovarian
MOLT-4 leukemia = details: 10 µM unless noted
SR leukemia = details: 10 µM unless noted

Measured: growth

CC/C(=C(/c1ccc(O)cc1)c1ccc(OCCN(C)C(=O)COCCOCCNC(=O)c2ccc3c(c2)CN([C@@H]2CCC(=O)NC2=O)C3=O)cc1)c1ccccc1
active: CCRF-CEM leukemia; 1 µM 9.04%
inactive: SK-MEL-2 melanoma; 1 µM 101% | SK-MEL-2 melanoma; 10 µM 93.5% | EKVX NSCLC; 1 µM 99.1% | EKVX NSCLC; 10 µM 93.4% | SN12C renal; 1 µM 96% | SN12C renal; 10 µM 85% | UO-31 renal; 1 µM 87.2% | UO-31 renal; 10 µM 87.7% | TK-10 renal; 1 µM 99.1% | TK-10 renal; 10 µM 91.2% | ACHN renal; 1 µM 104% | ACHN renal; 10 µM 101% | CAKI-1 renal; 1 µM 99.3% | CAKI-1 renal; 10 µM 95.5% | A498 renal; 1 µM 114% | A498 renal; 10 µM 110% | CCRF-CEM leukemia; 10 µM 12.9% | RPMI-8226 leukemia; 1 µM 99.6% | RPMI-8226 leukemia; 10 µM 78.5% | OVCAR-8 ovarian; 1 µM 102% | OVCAR-8 ovarian; 10 µM 61.1% | OVCAR-5 ovarian; 1 µM 96% | OVCAR-5 ovarian; 10 µM 86.8% | OVCAR-4 ovarian; 1 µM 103% | OVCAR-4 ovarian; 10 µM 93% | SK-OV-3 ovarian; 1 µM 91.1% | SK-OV-3 ovarian; 10 µM 92.8% | IGROV1 ovarian; 1 µM 63.1% | IGROV1 ovarian; 10 µM 37.6% | OVCAR-3 ovarian; 1 µM 99.1% | OVCAR-3 ovarian; 10 µM 95.8% | HS 578T breast; 1 µM 70.9% | HS 578T breast; 10 µM 53.9% | NCI/ADR-RES ovarian; 1 µM 106% | NCI/ADR-RES ovarian; 10 µM 102%

Cc1cccc(/C=C/c2ccc(NC(=S)NCCCCN(C)C)cc2)c1
active: SK-MEL-2 melanoma; 10 µM unless noted -79.6% | EKVX NSCLC; 10 µM unless noted -90.5% | SN12C renal; 10 µM unless noted -84.5% | UO-31 renal; 10 µM unless noted -93.2% | TK-10 renal; 10 µM unless noted -89.8% | ACHN renal; 10 µM unless noted -100% | CAKI-1 renal; 10 µM unless noted -89.6% | A498 renal; 10 µM unless noted -83.7% | CCRF-CEM leukemia; 10 µM unless noted -36.6% | MOLT-4 leukemia -16.1% | SR leukemia -17.4% | RPMI-8226 leukemia; 10 µM unless noted -26.1% | OVCAR-8 ovarian; 10 µM unless noted -62.3% | OVCAR-5 ovarian; 10 µM unless noted -94.2% | OVCAR-4 ovarian; 10 µM unless noted -93.7% | SK-OV-3 ovarian; 10 µM unless noted -65.9% | IGROV1 ovarian; 10 µM unless noted -91% | OVCAR-3 ovarian; 10 µM unless noted -55.4% | HS 578T breast; 10 µM unless noted -54% | NCI/ADR-RES ovarian; 10 µM unless noted -95.1%

CC/C(=C(/c1ccc(O)cc1)c1ccc(OCCN(C)C(=O)COCCOCCNC(=O)Cc2ccc3c(c2)CN([C@@H]2CCC(=O)NC2=O)C3=O)cc1)c1ccccc1
active: CCRF-CEM leukemia; 1 µM -11%
inactive: SK-MEL-2 melanoma; 1 µM 95.4% | SK-MEL-2 melanoma; 10 µM 64.1% | EKVX NSCLC; 1 µM 99.4% | EKVX NSCLC; 10 µM 105% | SN12C renal; 1 µM 88.7% | SN12C renal; 10 µM 53.5% | UO-31 renal; 1 µM 91.6% | UO-31 renal; 10 µM 89.4% | TK-10 renal; 1 µM 101% | TK-10 renal; 10 µM 89.2% | ACHN renal; 1 µM 102% | ACHN renal; 10 µM 106% | CAKI-1 renal; 1 µM 99.8% | CAKI-1 renal; 10 µM 101% | A498 renal; 1 µM 119% | A498 renal; 10 µM 115% | CCRF-CEM leukemia; 10 µM 16.7% | RPMI-8226 leukemia; 1 µM 90.3% | RPMI-8226 leukemia; 10 µM 72% | OVCAR-8 ovarian; 1 µM 93.9% | OVCAR-8 ovarian; 10 µM 21.9% | OVCAR-5 ovarian; 1 µM 95.3% | OVCAR-5 ovarian; 10 µM 86.6% | OVCAR-4 ovarian; 1 µM 101% | OVCAR-4 ovarian; 10 µM 59.2% | SK-OV-3 ovarian; 1 µM 86.1% | SK-OV-3 ovarian; 10 µM 71.6% | IGROV1 ovarian; 1 µM 50% | IGROV1 ovarian; 10 µM 17.8% | OVCAR-3 ovarian; 1 µM 95.6% | OVCAR-3 ovarian; 10 µM 61.3% | HS 578T breast; 1 µM 64.8% | HS 578T breast; 10 µM 19.1% | NCI/ADR-RES ovarian; 1 µM 103% | NCI/ADR-RES ovarian; 10 µM 107%

COc1ccc(C(=O)c2cc(C(C)=O)c3c(C)cc(C)cn23)cc1
inactive: SK-MEL-2 melanoma; 10 µM unless noted 70.9% | EKVX NSCLC; 10 µM unless noted 49.4% | SN12C renal; 10 µM unless noted 55% | UO-31 renal; 10 µM unless noted 67.5% | TK-10 renal; 10 µM unless noted 57.4% | ACHN renal; 10 µM unless noted 56.6% | CAKI-1 renal; 10 µM unless noted 38.6% | A498 renal; 10 µM unless noted 86.1% | CCRF-CEM leukemia; 10 µM unless noted 104% | MOLT-4 leukemia 82.3% | SR leukemia 31.8% | RPMI-8226 leukemia; 10 µM unless noted 67.7% | OVCAR-8 ovarian; 10 µM unless noted 18.4% | OVCAR-5 ovarian; 10 µM unless noted 80.5% | OVCAR-4 ovarian; 10 µM unless noted 49.8% | SK-OV-3 ovarian; 10 µM unless noted 29.1% | IGROV1 ovarian; 10 µM unless noted 80.8% | OVCAR-3 ovarian; 10 µM unless noted 43.9% | HS 578T breast; 10 µM unless noted 43.4% | NCI/ADR-RES ovarian; 10 µM unless noted 35%

CC(=O)Nc1cccc(-n2c(COc3ccc(Br)cc3)nc3ccccc32)c1
inactive: SK-MEL-2 melanoma; 10 µM unless noted 95.4% and 112% | EKVX NSCLC; 10 µM unless noted 98.1% and 103% | SN12C renal; 10 µM unless noted 104% and 110% | UO-31 renal; 10 µM unless noted 69.3% and 86.1% | TK-10 renal; 10 µM unless noted 119% and 110% | ACHN renal; 10 µM unless noted 79.6% and 107% | CAKI-1 renal; 10 µM unless noted 72.4% and 101% | A498 renal; 10 µM unless noted 105% and 124% | CCRF-CEM leukemia; 10 µM unless noted 95.9% and 98.5% | MOLT-4 leukemia 84.6% and 101% | SR leukemia 79.1% and 87.9% | RPMI-8226 leukemia; 10 µM unless noted 87.2% and 107% | OVCAR-8 ovarian; 10 µM unless noted 113% and 114% | OVCAR-5 ovarian; 10 µM unless noted 105% and 109% | OVCAR-4 ovarian; 10 µM unless noted 88.1% and 101% | SK-OV-3 ovarian; 10 µM unless noted 76.5% and 107% | IGROV1 ovarian; 10 µM unless noted 90.7% and 111% | OVCAR-3 ovarian; 10 µM unless noted 96.9% and 97.7% | HS 578T breast; 10 µM unless noted 78.2% and 106% | NCI/ADR-RES ovarian; 10 µM unless noted 89.3% and 104%

COc1ccc(-c2nc3ccc(-c4nnc(SCc5ccccc5)o4)cc3[nH]2)cc1OC
inactive: SK-MEL-2 melanoma; 10 µM unless noted 66.4% | EKVX NSCLC; 10 µM unless noted 58.1% | TK-10 renal; 10 µM unless noted 23% | CAKI-1 renal; 10 µM unless noted 16.2% | A498 renal; 10 µM unless noted 117% | CCRF-CEM leukemia; 10 µM unless noted 76.4% | MOLT-4 leukemia 78.8% | SR leukemia 56.3% | RPMI-8226 leukemia; 10 µM unless noted 44.5% | OVCAR-5 ovarian; 10 µM unless noted 34.2% | SK-OV-3 ovarian; 10 µM unless noted 62.9% | IGROV1 ovarian; 10 µM unless noted 42.8% | OVCAR-3 ovarian; 10 µM unless noted 10.7%
active: SN12C renal; 10 µM unless noted -2.42% | UO-31 renal; 10 µM unless noted -8.65% | ACHN renal; 10 µM unless noted -45.4% | OVCAR-8 ovarian; 10 µM unless noted 6.86% | OVCAR-4 ovarian; 10 µM unless noted -45.4% | HS 578T breast; 10 µM unless noted 2.46% | NCI/ADR-RES ovarian; 10 µM unless noted 7.16%
